Source: PubChem BioAssay (National Center for Advancing Translational Sciences (NCATS))
SMN2 splice enh – qHTS Assay for Enhancers of SMN2 Splice Variant Expression. HEK293 SMN2-luciferase splicing reporter, luminescence, 30-36 h. Potency, µM (series often up to 46.1 µM), without a hit: at the top dose activity change, positive = activation, hits mostly activators. 2.8% of 210,000 active; also: % of control where 0% means no effect; nearly all actives have a fitted effect of over 55% in size
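qHTS luciferase splicing reporter: luminescence rises when SMN2 exon 7 is included in transfected HEK293 cells. Compound exposure lasted 30-36 h at 37C, with 4.5 mM final sodium butyrate as control, followed by a ONE-Glo read.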
ELG1 repair inh – qHTS screen for small molecules that inhibit ELG1-dependent DNA repair in human embryonic kidney (HEK293T) cells expressing luciferase-tagged ELG1. HEK293T ELG1-luciferase reporter, luminescence, 16 h; DNA damage induced by 5-fluorouridine. 2.3% of 330,000 active. Potency, µM (doses to about 46.1 µM), for inactives: at the highest dose activity change, negative = inhibition, usual class: inhibitors; also: % is scaled to controls: 0 for no effect and ±100 for the full control effect; nearly all actives have a fitted effect of over 55% in size
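Step one: seed 2,000 cells per well. Step two: pin-transfer compound or DMSO alongside 5-fluorouridine. Step three: incubate 16 hr, 37 °C, 5% CO2. Step four: add ONE-Glo, wait 30 min, read luminescence.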
NPC1 promoter act – qHTS Assay for NPC1 Promoter Activators; Potency, µM (top dose mostly 9.22 µM), for inactives: top-dose activation, actives largely listed as activators; 2.4% of 320,000 active; AID 485313, 2010; Huh7 NPC1 promoter luciferase reporter, 24 h; also: % of control where 0% means no effect; nearly all actives have a fitted effect of over 60% in size
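Quantitative HTS used a cell-based reporter: Huh7 cells stably bearing the NPC1 promoter upstream of luciferase were treated with compounds for 24 h, and promoter activation was read as luminescence.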
FLuc modulator – qHTS profiling assay for firefly luciferase inhibitor/activator using purifed enzyme and Km concentrations of substrates (counterscreen for miR-21 project). purified FLuc, Km substrates, luminescence inhibition. 6.9% of 360,000 active. AID 588342, 2011. Luciferin 4-monooxygenase (Photinus pyralis), P08659. Potency, µM (titrated, usually from 57.5 µM), without a hit: top-dose activity change, negative = inhibition, actives largely listed as inhibitors;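 also: plate controls were vehicle for no effect and reference inhibitor for full effect; nearly all actives have a fitted effect of over 55% in size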
Target sequence (P08659 whole entry, looked up): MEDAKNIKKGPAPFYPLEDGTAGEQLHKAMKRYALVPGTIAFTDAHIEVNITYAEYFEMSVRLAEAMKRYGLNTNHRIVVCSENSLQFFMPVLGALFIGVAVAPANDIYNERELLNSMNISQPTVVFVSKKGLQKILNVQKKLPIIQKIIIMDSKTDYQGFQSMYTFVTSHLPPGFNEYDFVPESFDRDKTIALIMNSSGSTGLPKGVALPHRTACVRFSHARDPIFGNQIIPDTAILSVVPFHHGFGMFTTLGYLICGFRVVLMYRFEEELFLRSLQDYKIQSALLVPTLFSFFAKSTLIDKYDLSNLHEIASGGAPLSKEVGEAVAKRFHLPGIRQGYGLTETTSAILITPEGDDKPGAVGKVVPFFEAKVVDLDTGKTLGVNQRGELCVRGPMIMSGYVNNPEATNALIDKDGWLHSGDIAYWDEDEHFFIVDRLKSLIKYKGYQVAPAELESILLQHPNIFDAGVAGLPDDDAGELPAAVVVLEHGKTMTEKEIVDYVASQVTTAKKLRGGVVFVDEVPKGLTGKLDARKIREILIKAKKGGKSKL
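Biochemical qHTS of compounds, final roughly 60 µM downward over six points, against 10 nM purified firefly luciferase using Km concentrations of substrates (10 uM D-luciferin, 10 uM ATP) in Tris acetate pH 7.5 buffer; luminescence output.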
ELG1 genotoxic – qHTS screen for small molecules that induce genotoxicity in human embryonic kidney (HEK293T) cells expressing luciferase-tagged ELG1; HEK293T ELG1-luciferase reporter, luminescence, 16 h; Potency, µM (top dose mostly 46 µM), inactives show top-dose activity change, positive = activation, most hits filed as activators; 1.3% of 330,000 active; AID 504466, 2011; also: % of control where 0% means no effect; nearly all actives have a fitted effect of over 60% in size
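Screening used a luciferase reporter fused to human ELG1 in HEK293T cells. Luminescence was read on a CCD plate imager after 16 hr exposure and 30 min ONE-Glo incubation.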
Rab9 prom act – qHTS Assay for Rab9 Promoter Activators; Huh7 Rab9 promoter-luciferase reporter, luminescence, 24 h; Potency, µM (highest dose often 9.22 µM), inactives show at the top dose activation, negative = inhibition, actives largely listed as activators; 2.8% of 320,000 active; AID 485297, 2010; also: % of control where 0% means no effect; nearly all actives have a fitted effect of over 60% in size
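Steps: seed 1500 Huh7 Rab9-luc cells per well, rest 2 h at 37 °C; add compound in DMSO; incubate 24 h; add luciferase reagent, 10 min ambient; read luminescence.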
* = called active by the depositor; ? = inconclusive; · = no result shown; [ ] = dose if it differs, or a comment. This is a sample that favours compounds with a hit; in the whole collection about 9.3% have one here. Calls follow the shape of the dose curve; as a rule, active = well fitted curve in the direction sought with a large enough effect; inconclusive = small, poorly fitted or top-dose-only effect, or another doubt; inactive = no such curve, though single readings can be large; an effect the other way counts as inactive or inconclusive. Potency is read from the fitted curve at half-maximal effect.

SMILES	SMN2 splice enh	ELG1 repair inh	NPC1 promoter act	FLuc modulator	ELG1 genotoxic	Rab9 prom act
Cc1ccc(NS(=O)(=O)c2ccc(NC(=O)C3CC3)cc2)c(C)c1	·	-1%	-10%	5%	6%	2%
CN(CC(=O)Nc1cccc(F)c1)C(=O)c1cc(-c2ccccc2)nc2ccccc12	·	?	-2%	-14%	-5%	-6%
O=C(O)c1ccc(N/N=C/c2ccc(-c3cccc(Cl)c3)o2)cc1	·	?	0.45µM*	2.7µM*	?	0.32µM*
CCc1nc(NCc2ccccn2)c2oc3ccccc3c2n1	-65%	18µM*	-11%	?	-27%	-16%
Cc1cc2ccccc2n1-c1ccc(C(=O)N2CCC(C(=O)NCc3ccc(F)cc3)CC2)s1	·	·	·	-13%	·	·
CCOc1ccc(C(O)c2nccn2C)cc1 (centres undefined)	8%	-3%	-5%	7%	3%	5%
Cc1nnc(SCC(=O)Nc2ccc3[nH]c(=O)[nH]c3c2)s1	·	11%	-2%	4%	0%	-12%
CCN(CC)C(=O)Oc1ccc2ccccc2c1Br	?	?	?	19µM*	8%	?
NS(=O)(=O)c1cc(Cl)c(NC(=O)COC(=O)c2ccccn2)c(Cl)c1	·	16%	-2%	2%	2%	-5%
CC(=O)c1cccc(NC(=O)COC(=O)c2cccs2)c1	2%	-3%	-20%	?	6%	3%
CC(C)(C)NC(=O)C(OC(=O)c1ccco1)c1ccccc1F (centres undefined)	·	14%	-2%	1%	-1%	3%
O=C(Nc1ccc(S(=O)(=O)N2CCOCC2)cc1)c1cccs1	2%	-29%	-1%	6%[2.3 µM]	-2%	-2%
O=C(c1cc(COc2ccc(F)cc2Cl)on1)N1CC[C@@H]2CCCC[C@H]2C1	·	20%	-6%	-11%	-1%	-2%
CCCN1Cc2cccc(C(=O)Nc3ccc(CN4CCCC4)cc3)c2C1=O	-2%	16%	0%	17µM*	1%	-17%
CCOc1ncccc1C(=O)OCC(=O)c1ccccc1	9%	10%	-3%	?	-1%	-3%
Cc1ccc(CNC(=O)C(Cc2ccccc2)NS(=O)(=O)c2cccs2)cc1 (centres undefined)	18µM*	4%	2%	-2%	-3%	-5%
COc1ccc(-n2c(-c3ccco3)nc3c(cnn3-c3ccc(Cl)cc3)c2=O)cc1	2%	·	·	-6%	·	·
COc1ccc(/C=C(/C#N)C(=O)NC2CCCCC2)cc1Br	-24%	17%	-3%	-13%	1%	0%
COc1ccc(OCC(=O)NNc2c3ccccc3nc3ccccc23)cc1	-47%	?	-23%	?	-8%	-27%
CCc1ccc(NC(=O)C(=O)c2cn(CC(=O)N3CCCCC3)c3ccccc23)cc1	3%	?	0%	9.5µM*	-2%	-2%
O=C(CN1CCC(C(=O)O)CC1)Nc1ccccc1Oc1ccccc1	·	8%	0%	1%	1%	-1%
O=Cc1ccc(OCC(=O)N2CCOCC2)cc1	·	11%	-3%	-3%	1%	1%
Cc1nnsc1C(=O)Nc1ccc(S(=O)(=O)N2CCC(C)CC2)cc1	·	7.3µM*	-11%	2%	3%	-18%
CCCCn1c(N)c(-c2nc3ccccc3s2)c2c([N+](=O)[O-])nn(C)c(=O)c21	-25%	1µM*	-7%	-13%	?	-10%
COc1ccc2nc(NC(=O)CCNC(=O)c3ccco3)sc2c1	·	?	3.2µM*	12µM*	?	3.2µM*
SMILES	SMN2 splice enh	ELG1 repair inh	NPC1 promoter act	FLuc modulator	ELG1 genotoxic	Rab9 prom act
COc1cccc(NC(=O)N2CCC(C(=O)Nc3ccc(C)cc3C)CC2)c1	-9%	-8%	0%	0%	-1%	3%
CCc1ccc(NCc2cc3cc4c(cc3n(CC(=O)Nc3cccc(OC)c3)c2=O)OCO4)cc1	·	·	·	-9%	·	·
CCOC(=O)c1c(C)[nH]c(C)c1S(=O)(=O)N(C)CC(=O)NCc1ccc(C)cc1	·	-1%	0%	2%	-3%	-1%
COC(=O)CSc1nnc(-c2c[nH]c3ccccc23)o1	·	?	-4%	15µM*	2%	-1%
COc1ccc(NS(=O)(=O)c2cc(NC(=O)CNC(=O)c3cccc(OC)c3)ccc2C)cc1	21%	-1%	-3%	0%	14%	3%
O=C(c1ccc(COc2ccc(F)cc2)o1)n1cccn1	3%	17%	0%	24µM*	2%	-3%
C/C(=N/NC(=O)c1ccccc1)C(=O)O	·	?	3.5µM*	3.4µM*	?	3.5µM*
CCS(=O)(=O)c1ccc(-c2csc(-c3ccccc3)n2)c(Cl)c1Cl	-50%	-8%	8%	24µM*	21µM*	-1%
O=C(Cn1cnc2c(cnn2-c2ccccc2)c1=O)N1CCCc2ccccc21	-32%	21µM*	1%	-2%	-11%	2%
Nc1cc(-c2ccc(Br)cc2)[nH]n1	-2%	13µM*	18%	?	-2%	16%
CSc1cccc(NS(=O)(=O)c2ccc(C(C)=O)cc2)c1	·	7.3µM*	1%	-3%	1%	-10%
N#C/C(=C(O)\C=C\c1ccccc1)c1nc2ccccc2[nH]1	·	12%	2%	?	-2%	1%
COc1ccccc1C1C(C(=O)c2cc3ccccc3o2)=C(O)C(=O)N1CCN1CCOCC1 (centres undefined)	4%	2%	-2%	13µM*	-1%	16%
O=C(/C=C/c1cccc(Cl)c1)N1CCC(Cc2ccccc2)CC1	23%	?	-2%	?	16%	-3%
CC(C)[C@@H](C(=O)O)N1C(=O)c2ccccc2C1=O	-11%[9.22 µM]	·	·	·	·	·
CCn1ncc(C(=O)Nc2cccc(Cl)c2)c1C	13µM*	?	3%	9.5µM*	?	?
COc1ccc(NC(=O)CSc2nnc(NC(=O)c3ccccc3C(=O)O)s2)cc1	·	-4%	-1%	27µM*	-2%	-5%
CCc1nn(CC(=O)N2CCN(c3ccc(F)cc3)CC2)c(=O)c2cc3occc3n12	·	2%	-7%	2%	-2%	-1%
CCOC(=O)c1cnc(SCC(=O)c2ccc3c(c2)OCCO3)nc1N	14%	16%	0%	21µM*	4%	?
